{
  "source": "PubChem BioAssay AID435019",
  "about": "(Southern Research Specialized Biocontainment Screening …, 2010)",
  "note": "The whole screen tested about 2,300 compounds, of which about 1,200 (52%) were called active. The rule behind the calls is not given here. So high a share suggests a set chosen from earlier hits. This is one part of the list. Entries that show only a call come without a potency. Potency and affinity values are given separately.",
  "data": [
    {"experiment": "mammalian cell cytotoxicity, dose response, cytotoxicity control for M. tuberculosis inhibitor project (AID 435019);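 note: lower values mean fewer viable cells so more cytotoxicity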", "conditions": "cytotoxicity counter-screen; series mostly up to 40 µM", "values": [
      {"smiles": "COC(=O)C(C)Oc1cc(C)ccc1COc1ccc(-n2nc(C)n(C(F)F)c2=O)cc1", "note": "(stereo unspecified)", "outcome": "inactive"},
      {"smiles": "Cc1[nH]n(-c2ccccc2)c(=S)c1C=NCCCN=Cc1c(C)[nH]n(-c2ccccc2)c1=S", "outcome": "inactive"},
      {"smiles": "CC1=NN(c2ccccc2)C(=O)/C1=C\\c1c(C)[nH]n(-c2ccccc2)c1=O", "outcome": "inactive"},
      {"smiles": "O=C(NC1CCN(C(=O)N2c3ccccc3Sc3ccccc32)CC1)c1ccccc1F", "outcome": "inactive"},
      {"smiles": "Oc1ccc(/C=N/NC(=S)N2CCOCC2)cc1", "outcome": "inactive"},
      {"smiles": "CC1CCN(c2nc(Cl)nc(Nc3ccc([N+](=O)[O-])cc3)n2)CC1", "outcome": "inactive"},
      {"smiles": "O=c1c2cc(Br)cc(Br)c2oc2nc3n(c(=O)c12)CCCS3", "outcome": "inactive"},
      {"smiles": "Cc1ccc(C2=NNC3(CCOC(C)(C)C3)S2)cc1", "note": "(stereo unspecified)", "outcome": "inactive"},
      {"smiles": "Cc1cccc2c1N(CCCOc1ccc(C(C)(C)C)cc1)C(=O)C2=O", "outcome": "inactive"},
      {"smiles": "CCOc1ccc(N/C(C)=C/C(=O)c2ccc3c(c2)OCCO3)cc1", "outcome": "inactive"},
      {"smiles": "Cc1ccc(NN=C2c3ccccc3-c3ccccc32)cc1", "outcome": "inactive"},
      {"smiles": "CC1(c2nnc(-c3ccncc3)o2)CC(c2ccccc2)=NO1", "note": "(stereo unspecified)", "outcome": "inactive"},
      {"smiles": "Cc1ccnc(NC(=O)COc2ccc3c(c2)CCC3)c1", "outcome": "inactive"},
      {"smiles": "O=C1C(Cl)=C(N2CCOCC2)C(=O)N1c1cccc(Cl)c1", "outcome": "inactive"},
      {"smiles": "O=C(CN1CCN(c2ccc(F)cc2)CC1)N1CCC(Cc2ccccc2)CC1", "outcome": "inactive"},
      {"smiles": "COc1ccc(/C=N/OCC(=O)OCC(=O)N(C)c2ccccc2)cc1", "outcome": "inactive"},
      {"smiles": "O=C1C2C(c3ccccc3)(C(=O)N1c1ccc(Cl)cc1)C2(c1ccccc1)c1ccccc1", "note": "(stereo unspecified)", "outcome": "inactive"},
      {"smiles": "CC1(c2ccc(OC(F)F)cc2)NC(=O)N(CC(=O)c2ccc3c(c2)OCO3)C1=O", "note": "(stereo unspecified)", "outcome": "inactive"},
      {"smiles": "COc1ccc(NC2(c3ccc(Cl)cc3)C(=O)c3ccccc3C2=O)cc1", "outcome": "inactive"},
      {"smiles": "COC(=O)CCn1c(C)cc(C(=O)COc2ccccc2C(N)=O)c1C", "outcome": "inactive"},
      {"smiles": "c1ccc(-c2ccccc2OCCCCn2ccnc2)cc1", "outcome": "inactive"},
      {"smiles": "CCCc1cc2c(cc1NC(=O)c1ccccc1Cl)OCO2", "outcome": "inactive"},
      {"smiles": "CCCn1nnnc1NC(=O)c1ccc(C)cc1Cl", "outcome": "inactive"},
      {"smiles": "Nc1nc(-c2cccc(F)c2)cs1", "outcome": "inactive"},
      {"smiles": "NC1=NC[C@H](Cc2ccc(O)cc2)N1CCc1cccc2ccccc12", "outcome": "inactive"},
      {"smiles": "N#CC1=C(N)NC(SCC(=O)c2ccccc2)=C(C#N)C12CCCC2", "outcome": "inactive"},
      {"smiles": "CCOC(=O)CSC1=C(C#N)C(c2ccc(C)cc2)C2=C(CCCC2=O)N1", "note": "(stereo unspecified)", "outcome": "inactive"},
      {"smiles": "CCOC(=O)CSc1nnc(NC(=O)c2ccc3c(c2)OCO3)s1", "outcome": "inactive"},
      {"smiles": "C=C(C)C1CCC(C)=C1COC(=O)Nc1ccccc1", "note": "(stereo unspecified)", "outcome": "inactive"},
      {"smiles": "CC(C)C(=O)Nc1cccc(-c2nc3ccccc3c(=O)o2)c1", "outcome": "inactive"},
      {"smiles": "Cc1ccc(C(=O)OCc2nnc(-c3ccccc3)o2)s1", "outcome": "inactive"}
    ]}
  ]
}
